Test results taken from the supplement of paper PMC10849652.
Targets with a hit are over-represented here; the source holds about 7,900 in all. About 0.6% of all pairs of compound and target were hits.

The targets below were run with Cc1ccc(NC(=O)c2ccc(CN3CC[C@H](N(C)C)C3)c(C(F)(F)F)c2)cc1Nc1nccc(-c2cncnc2)n1 [bafetinib] (assay: log2 fold change, soluble protein after heating vs DMSO (PISA); higher = thermal stabilisation; K562 cells, 10 uM, 30 min; active = over 0.2 and 3.5 SD of the protein, either way, in both replicates (recomputed)).
Procedure, shortened: (§1)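 Soluble protein was defined as the supernatant after 21,000xg for 90 min. It came from K562 cells at 2×10^6 cells/mL given 10 μM compound for 30 min, heated in aliquots for 3 min across 48°C-58°C, pooled, and extracted in PBS with 0.5% NP-40 at 4°C, and was quantified by TMTpro 16plex LC-MS/MS with equalised channel sums. Thermal stability against control samples, from duplicates, is reported as log2 fold change.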

Chain of UniProt Q9NQH7 (Q9NQH7 whole entry, looked up): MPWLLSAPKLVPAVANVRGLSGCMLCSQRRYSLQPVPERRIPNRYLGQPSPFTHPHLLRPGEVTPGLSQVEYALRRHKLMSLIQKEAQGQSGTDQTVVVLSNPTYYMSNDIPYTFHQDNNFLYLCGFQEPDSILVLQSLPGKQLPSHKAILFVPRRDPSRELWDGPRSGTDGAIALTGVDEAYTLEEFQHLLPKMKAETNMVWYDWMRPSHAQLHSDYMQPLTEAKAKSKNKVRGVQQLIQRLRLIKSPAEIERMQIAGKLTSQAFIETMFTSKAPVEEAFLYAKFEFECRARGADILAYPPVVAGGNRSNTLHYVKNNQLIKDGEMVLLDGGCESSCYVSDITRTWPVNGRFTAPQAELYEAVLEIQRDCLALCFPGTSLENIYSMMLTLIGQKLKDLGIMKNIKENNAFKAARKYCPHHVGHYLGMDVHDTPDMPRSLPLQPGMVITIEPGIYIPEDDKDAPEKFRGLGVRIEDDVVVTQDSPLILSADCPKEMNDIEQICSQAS
Chain of UniProt Q9Y5K5 (Q9Y5K5 whole entry, looked up): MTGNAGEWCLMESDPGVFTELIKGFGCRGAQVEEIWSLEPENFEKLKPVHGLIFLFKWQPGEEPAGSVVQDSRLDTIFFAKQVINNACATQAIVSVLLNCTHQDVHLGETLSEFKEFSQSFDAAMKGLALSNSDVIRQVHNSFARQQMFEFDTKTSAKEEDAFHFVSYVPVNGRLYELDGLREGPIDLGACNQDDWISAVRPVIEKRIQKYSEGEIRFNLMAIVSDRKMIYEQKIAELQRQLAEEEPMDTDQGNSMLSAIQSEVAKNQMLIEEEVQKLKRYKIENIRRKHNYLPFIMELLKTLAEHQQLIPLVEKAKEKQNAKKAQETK
Chain of UniProt O75717 (O75717 whole entry, looked up): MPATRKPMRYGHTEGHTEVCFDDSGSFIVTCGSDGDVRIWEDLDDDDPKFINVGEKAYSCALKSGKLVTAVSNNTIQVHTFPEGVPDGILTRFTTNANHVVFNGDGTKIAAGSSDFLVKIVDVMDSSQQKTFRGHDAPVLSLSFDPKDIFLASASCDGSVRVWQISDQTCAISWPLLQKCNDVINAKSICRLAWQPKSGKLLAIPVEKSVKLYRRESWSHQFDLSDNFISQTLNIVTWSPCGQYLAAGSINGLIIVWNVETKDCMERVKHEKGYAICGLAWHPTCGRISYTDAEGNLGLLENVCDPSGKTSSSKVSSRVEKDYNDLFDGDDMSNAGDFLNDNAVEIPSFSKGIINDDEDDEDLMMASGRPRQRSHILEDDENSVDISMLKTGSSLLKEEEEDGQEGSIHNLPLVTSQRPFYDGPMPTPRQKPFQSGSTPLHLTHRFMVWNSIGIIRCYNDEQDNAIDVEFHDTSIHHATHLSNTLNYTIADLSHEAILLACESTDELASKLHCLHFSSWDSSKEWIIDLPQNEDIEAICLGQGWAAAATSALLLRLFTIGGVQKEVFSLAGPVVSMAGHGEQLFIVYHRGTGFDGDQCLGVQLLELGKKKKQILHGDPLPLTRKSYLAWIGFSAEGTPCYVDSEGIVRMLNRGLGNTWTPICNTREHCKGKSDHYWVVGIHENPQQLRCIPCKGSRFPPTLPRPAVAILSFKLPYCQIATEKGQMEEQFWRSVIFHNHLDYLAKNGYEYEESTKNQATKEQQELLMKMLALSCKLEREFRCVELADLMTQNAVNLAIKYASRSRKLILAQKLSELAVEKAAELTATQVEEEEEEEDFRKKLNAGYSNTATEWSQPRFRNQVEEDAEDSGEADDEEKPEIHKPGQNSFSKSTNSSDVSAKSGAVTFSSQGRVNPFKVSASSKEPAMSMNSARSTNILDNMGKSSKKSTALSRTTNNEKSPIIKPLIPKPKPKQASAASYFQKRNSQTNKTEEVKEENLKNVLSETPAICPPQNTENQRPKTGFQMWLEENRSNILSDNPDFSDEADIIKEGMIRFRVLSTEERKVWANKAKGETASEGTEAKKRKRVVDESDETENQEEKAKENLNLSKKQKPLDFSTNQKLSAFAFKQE
Chain of UniProt Q9UID3 (Q9UID3 whole entry, looked up): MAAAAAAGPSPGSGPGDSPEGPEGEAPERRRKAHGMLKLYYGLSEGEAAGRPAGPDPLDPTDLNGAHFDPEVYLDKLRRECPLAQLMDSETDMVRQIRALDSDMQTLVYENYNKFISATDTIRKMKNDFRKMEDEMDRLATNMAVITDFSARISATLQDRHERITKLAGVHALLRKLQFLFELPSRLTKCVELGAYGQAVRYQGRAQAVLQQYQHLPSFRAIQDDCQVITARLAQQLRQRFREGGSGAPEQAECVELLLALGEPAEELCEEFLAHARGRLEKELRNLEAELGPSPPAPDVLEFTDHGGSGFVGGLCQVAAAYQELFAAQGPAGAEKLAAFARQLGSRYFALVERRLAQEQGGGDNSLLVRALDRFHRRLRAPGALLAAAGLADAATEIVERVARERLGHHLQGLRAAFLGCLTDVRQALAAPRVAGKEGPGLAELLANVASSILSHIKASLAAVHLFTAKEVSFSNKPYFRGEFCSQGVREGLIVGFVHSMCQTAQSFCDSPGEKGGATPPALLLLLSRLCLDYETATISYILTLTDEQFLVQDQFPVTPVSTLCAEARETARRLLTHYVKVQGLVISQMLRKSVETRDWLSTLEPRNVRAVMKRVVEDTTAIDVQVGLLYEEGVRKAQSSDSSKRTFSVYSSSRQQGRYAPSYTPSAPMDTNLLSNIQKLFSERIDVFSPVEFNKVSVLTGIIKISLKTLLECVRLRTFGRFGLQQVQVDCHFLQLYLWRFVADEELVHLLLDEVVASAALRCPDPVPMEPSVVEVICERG
Chain of UniProt O95155 (O95155 whole entry, looked up): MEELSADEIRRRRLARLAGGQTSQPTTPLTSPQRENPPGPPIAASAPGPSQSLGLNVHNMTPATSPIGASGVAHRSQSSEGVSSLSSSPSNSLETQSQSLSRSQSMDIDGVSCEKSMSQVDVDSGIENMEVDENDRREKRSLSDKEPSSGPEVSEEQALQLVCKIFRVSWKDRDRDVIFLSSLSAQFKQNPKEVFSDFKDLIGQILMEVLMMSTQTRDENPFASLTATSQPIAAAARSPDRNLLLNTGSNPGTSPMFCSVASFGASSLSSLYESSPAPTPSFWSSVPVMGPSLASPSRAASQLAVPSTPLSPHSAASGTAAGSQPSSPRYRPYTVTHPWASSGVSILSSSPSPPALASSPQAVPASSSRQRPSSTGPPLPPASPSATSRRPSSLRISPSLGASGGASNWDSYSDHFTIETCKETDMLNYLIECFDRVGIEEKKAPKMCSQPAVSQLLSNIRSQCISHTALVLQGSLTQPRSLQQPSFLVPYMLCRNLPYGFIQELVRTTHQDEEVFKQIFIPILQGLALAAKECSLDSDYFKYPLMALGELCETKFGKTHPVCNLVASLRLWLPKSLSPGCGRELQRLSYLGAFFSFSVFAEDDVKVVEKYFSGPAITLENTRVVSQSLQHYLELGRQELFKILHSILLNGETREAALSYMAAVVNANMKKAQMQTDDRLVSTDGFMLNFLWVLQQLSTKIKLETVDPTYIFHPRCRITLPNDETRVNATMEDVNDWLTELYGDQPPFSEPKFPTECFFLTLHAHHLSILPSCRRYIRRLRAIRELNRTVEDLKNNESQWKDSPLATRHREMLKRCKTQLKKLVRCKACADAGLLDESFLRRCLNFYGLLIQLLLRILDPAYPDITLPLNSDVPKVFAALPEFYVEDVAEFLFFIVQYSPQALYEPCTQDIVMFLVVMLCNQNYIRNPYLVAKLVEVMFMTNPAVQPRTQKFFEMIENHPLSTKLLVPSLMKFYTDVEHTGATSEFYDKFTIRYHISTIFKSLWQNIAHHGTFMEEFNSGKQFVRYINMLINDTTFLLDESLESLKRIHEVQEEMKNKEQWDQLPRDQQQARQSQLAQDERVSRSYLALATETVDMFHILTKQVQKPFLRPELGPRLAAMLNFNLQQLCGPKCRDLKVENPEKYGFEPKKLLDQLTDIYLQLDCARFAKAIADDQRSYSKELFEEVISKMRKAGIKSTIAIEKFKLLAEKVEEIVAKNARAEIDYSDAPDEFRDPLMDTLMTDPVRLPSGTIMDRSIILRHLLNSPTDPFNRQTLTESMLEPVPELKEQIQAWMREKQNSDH
Chain of UniProt Q92973 (Q92973 whole entry, looked up): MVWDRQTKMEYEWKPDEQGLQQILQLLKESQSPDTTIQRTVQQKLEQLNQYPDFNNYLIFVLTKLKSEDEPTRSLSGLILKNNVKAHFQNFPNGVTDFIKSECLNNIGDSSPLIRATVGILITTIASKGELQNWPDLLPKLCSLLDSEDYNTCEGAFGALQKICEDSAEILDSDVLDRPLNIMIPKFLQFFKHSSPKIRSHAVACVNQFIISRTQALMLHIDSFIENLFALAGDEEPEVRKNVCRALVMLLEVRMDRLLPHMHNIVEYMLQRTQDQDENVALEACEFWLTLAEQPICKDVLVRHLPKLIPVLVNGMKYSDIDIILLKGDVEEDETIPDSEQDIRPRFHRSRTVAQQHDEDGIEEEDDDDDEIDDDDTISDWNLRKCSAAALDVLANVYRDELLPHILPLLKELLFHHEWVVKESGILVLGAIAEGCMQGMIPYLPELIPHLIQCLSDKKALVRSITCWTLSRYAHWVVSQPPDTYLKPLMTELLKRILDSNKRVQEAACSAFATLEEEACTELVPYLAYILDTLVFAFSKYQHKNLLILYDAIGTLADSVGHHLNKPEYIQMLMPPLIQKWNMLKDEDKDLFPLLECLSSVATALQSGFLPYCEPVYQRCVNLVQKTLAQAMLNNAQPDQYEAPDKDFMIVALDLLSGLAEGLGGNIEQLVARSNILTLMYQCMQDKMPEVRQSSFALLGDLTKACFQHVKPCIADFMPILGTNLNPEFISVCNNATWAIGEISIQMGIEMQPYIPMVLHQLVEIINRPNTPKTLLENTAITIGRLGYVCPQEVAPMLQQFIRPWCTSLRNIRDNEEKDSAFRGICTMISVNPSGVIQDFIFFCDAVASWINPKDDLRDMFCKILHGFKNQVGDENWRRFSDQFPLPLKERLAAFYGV
Chain of UniProt Q9UDW1 (Q9UDW1 whole entry, looked up): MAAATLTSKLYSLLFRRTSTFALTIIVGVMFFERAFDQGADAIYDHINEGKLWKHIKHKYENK

log2 fold change, inactive:
VTA1 (UniProt Q9NP79) -0.035
UBE4B isoform 4 (UniProt O95155) -0.003
USO1 isoform 2 (UniProt O60763) -0.055
VPS16 (UniProt Q9H269) 0.041
WAPL isoform 3 (UniProt Q7Z5K2) 0
VTI1A (UniProt Q96AJ9) -0.004
VPS8 (UniProt Q8N3P4) 0.073
UFL1 (UniProt O94874) 0.032
UTP4 (UniProt Q969X6) -0.04
UTP14A (UniProt Q9BVJ6) 0.157
UGGT1 (UniProt Q9NYU2) -0.005
VPS18 (UniProt Q9P253) -0.097
UBA6 0.009
TMEM161A (UniProt Q9NX61) -0.156
TNFRSF10A (UniProt O00220) -0.044
TRMT61A (UniProt Q96FX7) -0.051
TRAPPC8 (UniProt Q9Y2L5) -0.037
UBE2S (UniProt Q16763) -0.025
UBE2E3 (UniProt Q969T4) -0.029
UCHL5 (UniProt Q9Y5K5) 0.014
VTI1B (UniProt Q9UEU0) -0.064
TNPO1 (UniProt Q92973) -0.104
UQCR10 (UniProt Q9UDW1) -0.047
TMEM87B (UniProt Q96K49) -0.138
USP34 (UniProt Q70CQ2) -0.004
USP14 (UniProt P54578) -0.03
VPS51 (UniProt Q9UID3) 0.009
UBE2J1 (UniProt Q9Y385) 0.108
UBE3D (UniProt Q7Z6J8) -0.036
TRAM1 (UniProt Q15629) -0.152
TOP2A isoform 4 (UniProt P11388) 0.308
XPNPEP3 (UniProt Q9NQH7) -0.06
TRAPPC2L (UniProt Q9UL33) -0.042
XPO5 (UniProt Q9HAV4) -0.037
WDHD1 (UniProt O75717) -0.009
VDAC1 (UniProt P21796) -0.039

The targets below were run with Cc1cccc(CC(=O)N2CCc3c2ccc(-c2cn(C)c4ncnc(N)c24)c3F)n1 in the same assay as above.
Procedure, shortened: as §1

log2 fold change, inactive:
VTA1 (UniProt Q9NP79) 0.081
UBE4B isoform 4 (UniProt O95155) 0.053
USO1 isoform 2 (UniProt O60763) 0.036
VPS16 (UniProt Q9H269) 0.178
WAPL isoform 3 (UniProt Q7Z5K2) -0.044
VTI1A (UniProt Q96AJ9) -0.061
VPS8 (UniProt Q8N3P4) 0.043
UFL1 (UniProt O94874) 0.018
UTP4 (UniProt Q969X6) -0.013
UTP14A (UniProt Q9BVJ6) 0
UGGT1 (UniProt Q9NYU2) -0.007
VPS18 (UniProt Q9P253) 0.059
UBA6 0.036
TMEM161A (UniProt Q9NX61) 0.043
TNFRSF10A (UniProt O00220) -0.051
TRMT61A (UniProt Q96FX7) 0.047
TRAPPC8 (UniProt Q9Y2L5) 0.044
UBE2S (UniProt Q16763) -0.08
UBE2E3 (UniProt Q969T4) -0.029
UCHL5 (UniProt Q9Y5K5) 0.045
VTI1B (UniProt Q9UEU0) -0.177
TNPO1 (UniProt Q92973) 0.022
UQCR10 (UniProt Q9UDW1) -0.011
TMEM87B (UniProt Q96K49) 0.015
USP34 (UniProt Q70CQ2) -0.002
USP14 (UniProt P54578) 0.012
VPS51 (UniProt Q9UID3) 0.039
UBE2J1 (UniProt Q9Y385) 0.023
UBE3D (UniProt Q7Z6J8) -0.047
TRAM1 (UniProt Q15629) 0.117
TOP2A isoform 4 (UniProt P11388) 0.092
XPNPEP3 (UniProt Q9NQH7) 0.008
TRAPPC2L (UniProt Q9UL33) -0.02
XPO5 (UniProt Q9HAV4) 0.036
WDHD1 (UniProt O75717) 0.008
VDAC1 (UniProt P21796) -0.037
